Results on 70 molecules are retold here after ChEMBL document CHEMBL4513216, “Probing the Open Global Health Chemical Diversity Library for Multistage-Active Starting Points for Next-Generation Antimalarials” (ACS Infect Dis, 2020).

The campaign covered roughly 69,000 compounds. About 8,600 (12%) showed an effect of 50% or more. This is one part of a sample in which strong results are shown more often than they occur.

The test system of the test is Plasmodium berghei. The test can be described thus: Screen against P. berghei liver stage (PbLuc), transformed with Luciferase, at 10uM. It is filed as functional, HepG2. The conditions noted are these: tested at 10 uM.
In the case of `Cn1cnnc1SC1CCc2ccccc2NC1=O` (stereo not given), the INHIBITION is listed as 34.3%. In the case of `COC(=O)c1ccccc1NC(=O)c1c(C)cn(C)c1CC(=O)O` it was 19.2%. To `Cc1ccc(NS(=O)(=O)c2ccc(C#N)cc2)c(CN(C)C)c1` belongs -33.5%; to `Cc1cccc(CN2Cc3nccn3CC(CN3CCOCC3)C2)c1` (stereo not given), 43.9%. In the case of `Cc1ccccc1CC1(CO)CCCN(c2ncccc2C#N)C1` (stereo not given) it was 56.8%. Consider `Cc1ccccc1N1CC(C)N(Cc2ccc(C)c(F)c2F)CC1=O` (stereo not given), for which the INHIBITION was found to be -8.92%. To `O=C(Cn1c(=O)n(Cc2ccco2)c2ncccc21)NC1CCCCC1` belongs 53.5%; to `CC(=O)N1CC2(CCN(Cc3ccc(Cl)cc3)C2)Cc2ccccc21` (stereo not given), 57.3%; to `CC(C)CNC(=O)c1ccc2c(=O)n(-c3ccccc3)cnc2c1`, 60.9%. To `COCC1COCCC12CCN(S(=O)(=O)c1cccnc1)CC2` (stereo not given) belongs 36.5%; to `Cn1c(=O)n(C)c2nc(Cl)c(CC(=O)c3ccc(F)cc3)n2c1=O`, 48.3%. In the case of `CN1CC(=O)N(c2cccc(F)c2)CC12CCN(Cc1ccncc1)C2` (stereo not given) it was -17.1%. Consider `COc1ncc(C(=O)N(Cc2cnn(C)c2)C(C)C)cn1`, for which the INHIBITION worked out at 22%. In the case of `CN1C(=O)CC(c2cnn(C)c2)C12CCN(C(=O)c1cccn1C)CC2` (stereo not given) it was 26.4%; in that of `CC(C)NC(=O)c1csc(NC2CC2)n1`, 13.9%; in that of `COc1ccc2nc(CNC(=O)c3cc(C(C)C)no3)[nH]c2c1`, 73.4%. In the case of `CCCN1CCC2(Cc3ccccc3NC2=O)C1` (stereo not given) it was 36.2%. In the case of `CNc1nc(C(=O)N2CCCC(COc3ccc(F)cc3)C2)cs1` (stereo not given) it was 44.9%.

`O=C(NCc1cccnc1)C1=NN(c2ccccc2)C(=O)CN1`: the INHIBITION is recorded as -19.2%. To `Cc1ccc(NC(=O)Cn2ccc3c(=O)n(C)ccc32)cc1F` belongs 11.9%; to `CC(C)c1nc(CN(C)Cc2cnc(N3CCOCC3)nc2)no1`, 74.7%; to `CC(=O)N1CCCC(Cc2nccn2C)C1` (stereo not given), 5.56%. Take `CCC(=O)N1CCC2(CC1)CC(CC(N)=O)c1ccc(F)cc12` (stereo not given): the INHIBITION came out at -26.5%. In the case of `O=C1[C@H]2CN(Cc3ccncc3)C[C@H]2CN1c1cncnc1` it was 32.8%; in that of `O=C1NC2(CCN(Cc3cccnc3)CC2)CC1c1cccnc1` (stereo not given), -12.1%; in that of `CCCN1CCCC2(CCN(c3nc(C)nc4ccsc34)C2)C1=O` (stereo not given), 76.5%. In the case of `CNC(=O)[C@H]1C[C@H]2CN(Cc3cccc(C)c3)C[C@@H]1O2` it was 57.3%. To `O=C(NC[C@]12COC[C@H]1CN(C1CCOCC1)C2)c1ccco1` belongs 38.7%; to `CCCOc1cccc(-c2nc3c([nH]2)CCNC3)c1`, 13.7%; to `Cc1c(C(C)NC2CSCCSC2)cnn1-c1ccc(F)cc1F` (stereo not given), 43.7%. On to `Cc1cnn(CC2CN(Cc3nc(C)c(C)o3)CCO2)c1` (stereo not given), for which the INHIBITION was determined as 11.4%. In the case of `CN(C)CCC1CN(C(=O)c2cccc3c2OCC3)CCO1` (stereo not given) it was -15.1%; in that of `CN1CCC(c2nnc3n2CCN(S(=O)(=O)c2ccccc2)C3)CC1`, 40.45%. To `CC(Nc1ncnc2sccc12)c1cnn(C)c1` (stereo not given) belongs 38.7%; to `O=C(NC1CCN(c2ccccc2OC(F)F)C1)c1cccnc1` (stereo not given), 27.5%.

Take `Cc1cc(-c2c(C)c(-c3cnn(C)c3)nc(N)c2C#N)oc1C`: the INHIBITION was found to be 31.6%.

As for `CCN1CCn2c(C)cnc2C12CCN(C(=O)Cc1ccccc1)CC2`, the INHIBITION is 30.9%. To `COc1ccc(F)c(CN2CCCC(O)(CNC3CCCCC3)C2=O)c1` (stereo not given) belongs 4.48%. In the case of `Cc1ccccc1C(=O)N1CCC2(CC1)CC(c1cnn(C)c1)CO2` (stereo not given) it was 53.2%; in that of `CC(C)NC(=O)Nc1ccc(CS(C)(=O)=O)cc1`, 28.3%; in that of `CC(c1ccncc1)N(CCN(C)C)C(=O)Nc1ccc(Cl)cc1` (stereo not given), 8.49%. To `Cc1ccccc1CNCc1cc(Cl)ccc1O` belongs 15%. Turning to `Cn1nccc1C(=O)N1CCOC(Cc2cccnc2)C1` (stereo not given), the INHIBITION is recorded as 39.2%. On to `O=C1NC2(CCN(C(=O)Cc3ccsc3)CC2)CC1c1ccccc1` (stereo not given), for which the INHIBITION is recorded as -4.88%. To `Cc1cc(SCC(N)=O)nc(-c2ccc(F)cc2)n1` belongs -6.18%; to `O=C(CCC1CCCO1)N1CCc2nc(-c3cnccn3)nc(O)c2C1` (stereo not given), -22.6%.

As for `CC(O)CN1CCN(C(=O)c2ccc3c(c2)COC3)CC1` (stereo not given), the INHIBITION is given as 60.5%. In the case of `COCC1COCCC12CCN(C(=O)COc1ccccc1)CC2` (stereo not given) it was -10.3%. As for `Cn1cccc1CN1CCC2(CC1)CCN(C(=O)c1cnccn1)CC2`, the INHIBITION is given as 39.5%.

On to `COCCNC(=O)CN(C)CCn1nc2ccccn2c1=O`, for which the INHIBITION came to 23.8%. To `O=C(NCc1ccc(-n2cncn2)nc1)c1cc[nH]n1` belongs 17.9%. In the case of `CNC(=O)N1CCN(C(=O)N(C)C)CC2(CC(=O)N(C)C2)C1` (stereo not given) it was 26.3%; in that of `CC(=O)N1CCCC2(CCN(C(=O)c3ccc(Cl)c(C(F)(F)F)c3)C2)C1` (stereo not given), 32.2%; in that of `CC(C)CN1C(=O)C2(CCN(Cc3cccs3)C2)c2ccccc21` (stereo not given), 20.4%.

With `O=C(CN1C(=O)c2ccccc2CS1(=O)=O)c1ccccc1`, the INHIBITION is reported as 74.2%. To `Cc1cc2c(c(=O)n1CCC(=O)O)C=CC(C)(C)O2` belongs 10.9%; to `COCCN1C(=O)C2(CCN(CC3CC3)CC2)c2ccccc21`, 55.7%; to `Cc1ccc(CNC(=O)NC(C)CN2CCOCC2)s1` (stereo not given), 14%. To `CSc1[nH]nc(NC(=O)c2cccnc2)c1C#N` belongs -35.5%; to `CSC(C)C(=O)N1CCCN(c2ncccc2C#N)CC1` (stereo not given), 1.78%; to `Cc1occc1C(=O)N1CCCC(C2=Nc3ccccc3S(=O)(=O)N2)C1` (stereo not given), -7.679%. To `Cc1ccc(F)c(S(=O)(=O)N2CCCC2c2ccncc2)c1` (stereo not given) belongs 45.3%; to `Cn1cc(N2CCC3(CCN(C(=O)[C@H]4CCCO4)C3)C2=O)cn1` (stereo not given in full), 12.7%; to `CNC(=O)[C@@H]1C[C@H]2CN(c3ncccn3)C[C@H]2N1C(C)C`, 24.6%. Turning to `Cc1ccc(CC(=O)N2CCCC(c3cc(C(N)=O)[nH]n3)C2)cn1` (stereo not given), the INHIBITION was found to be 39.35%.

Turning to `CC(C)CS(=O)(=O)N1C[C@@H]2C[C@H](C(=O)N(C)C)[C@H](C1)O2`, the INHIBITION is 37.5%. To `CCc1nc(N)nc(N2CCCC3(CCOCC3)C2)c1C` belongs 50%; to `COc1c(C)cnc(CN(C)C2CCCCC2)c1C`, 72%.

With `O=C1NC2(CCN(Cc3cccnc3)CC2)CC1c1ccncc1` (stereo not given), the INHIBITION is reported as 49.5%. Consider `Cc1cnn(CC2CCCCN2Cc2cnc(C)s2)c1` (stereo not given), for which the INHIBITION is -7.05%.
